# Test results as given in the supplement of paper PMC6411743.
# ± gives the standard deviation of the averaged measurements. Targets with the largest changes are over-represented here; the source holds about 6,500 in all.
# Compound: Nc1ncnc2c1ncn2[C@@H]1O[C@H](COP(=O)(O)OP(=O)(O)OP(=O)(O)O)[C@@H](O)[C@H]1O [adenosine triphosphate]
# Assay: NP40-soluble protein abundance relative to vehicle (solubility fold change) (ratio); higher = more soluble protein in presence of ATP
# In short: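 Jurkat crude lysate (Dounce-homogenised) was treated with eight concentrations from 0.1 to 10 mM for 10 min at room temperature, then 3 min at 37 °C. It was solubilised with 0.8% NP40 and benzonase (60 min, 4 °C) and ultracentrifuged, and the supernatant was TMT-labelled for LC-MS/MS. Intensities were vsn-normalised, and the value is the fold change against the NP40-processed vehicle per replicate, from three independent experiments.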
# Chain of UniProt Q96JB5 (Q96JB5 whole entry): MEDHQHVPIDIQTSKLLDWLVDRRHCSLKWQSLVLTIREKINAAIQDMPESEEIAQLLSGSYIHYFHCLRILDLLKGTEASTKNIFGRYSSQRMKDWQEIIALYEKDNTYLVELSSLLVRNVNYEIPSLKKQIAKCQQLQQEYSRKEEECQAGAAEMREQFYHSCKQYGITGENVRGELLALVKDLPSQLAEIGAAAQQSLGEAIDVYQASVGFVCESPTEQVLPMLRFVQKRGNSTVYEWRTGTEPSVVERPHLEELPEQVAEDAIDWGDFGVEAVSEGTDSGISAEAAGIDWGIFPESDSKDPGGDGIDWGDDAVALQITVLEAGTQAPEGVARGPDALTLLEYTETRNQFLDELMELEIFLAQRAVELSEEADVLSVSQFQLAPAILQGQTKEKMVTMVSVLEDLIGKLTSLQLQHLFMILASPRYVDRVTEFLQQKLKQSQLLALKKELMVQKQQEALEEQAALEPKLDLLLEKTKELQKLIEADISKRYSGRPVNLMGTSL
# Chain of UniProt Q9UBS0 (Q9UBS0 whole entry): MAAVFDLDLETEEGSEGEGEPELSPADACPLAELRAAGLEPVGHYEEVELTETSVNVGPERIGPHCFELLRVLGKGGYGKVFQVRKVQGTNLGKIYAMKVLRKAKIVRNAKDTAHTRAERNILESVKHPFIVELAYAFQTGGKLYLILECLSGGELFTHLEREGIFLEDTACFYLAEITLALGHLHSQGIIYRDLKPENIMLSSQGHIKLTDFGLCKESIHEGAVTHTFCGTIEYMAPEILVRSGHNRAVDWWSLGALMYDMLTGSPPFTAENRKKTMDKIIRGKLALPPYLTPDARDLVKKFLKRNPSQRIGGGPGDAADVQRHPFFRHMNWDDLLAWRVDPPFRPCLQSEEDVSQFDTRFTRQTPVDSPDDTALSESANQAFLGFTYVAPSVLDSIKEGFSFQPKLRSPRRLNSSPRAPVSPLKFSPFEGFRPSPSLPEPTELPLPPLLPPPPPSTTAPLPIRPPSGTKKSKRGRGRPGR
# Chain of UniProt Q96T23 (Q96T23 whole entry): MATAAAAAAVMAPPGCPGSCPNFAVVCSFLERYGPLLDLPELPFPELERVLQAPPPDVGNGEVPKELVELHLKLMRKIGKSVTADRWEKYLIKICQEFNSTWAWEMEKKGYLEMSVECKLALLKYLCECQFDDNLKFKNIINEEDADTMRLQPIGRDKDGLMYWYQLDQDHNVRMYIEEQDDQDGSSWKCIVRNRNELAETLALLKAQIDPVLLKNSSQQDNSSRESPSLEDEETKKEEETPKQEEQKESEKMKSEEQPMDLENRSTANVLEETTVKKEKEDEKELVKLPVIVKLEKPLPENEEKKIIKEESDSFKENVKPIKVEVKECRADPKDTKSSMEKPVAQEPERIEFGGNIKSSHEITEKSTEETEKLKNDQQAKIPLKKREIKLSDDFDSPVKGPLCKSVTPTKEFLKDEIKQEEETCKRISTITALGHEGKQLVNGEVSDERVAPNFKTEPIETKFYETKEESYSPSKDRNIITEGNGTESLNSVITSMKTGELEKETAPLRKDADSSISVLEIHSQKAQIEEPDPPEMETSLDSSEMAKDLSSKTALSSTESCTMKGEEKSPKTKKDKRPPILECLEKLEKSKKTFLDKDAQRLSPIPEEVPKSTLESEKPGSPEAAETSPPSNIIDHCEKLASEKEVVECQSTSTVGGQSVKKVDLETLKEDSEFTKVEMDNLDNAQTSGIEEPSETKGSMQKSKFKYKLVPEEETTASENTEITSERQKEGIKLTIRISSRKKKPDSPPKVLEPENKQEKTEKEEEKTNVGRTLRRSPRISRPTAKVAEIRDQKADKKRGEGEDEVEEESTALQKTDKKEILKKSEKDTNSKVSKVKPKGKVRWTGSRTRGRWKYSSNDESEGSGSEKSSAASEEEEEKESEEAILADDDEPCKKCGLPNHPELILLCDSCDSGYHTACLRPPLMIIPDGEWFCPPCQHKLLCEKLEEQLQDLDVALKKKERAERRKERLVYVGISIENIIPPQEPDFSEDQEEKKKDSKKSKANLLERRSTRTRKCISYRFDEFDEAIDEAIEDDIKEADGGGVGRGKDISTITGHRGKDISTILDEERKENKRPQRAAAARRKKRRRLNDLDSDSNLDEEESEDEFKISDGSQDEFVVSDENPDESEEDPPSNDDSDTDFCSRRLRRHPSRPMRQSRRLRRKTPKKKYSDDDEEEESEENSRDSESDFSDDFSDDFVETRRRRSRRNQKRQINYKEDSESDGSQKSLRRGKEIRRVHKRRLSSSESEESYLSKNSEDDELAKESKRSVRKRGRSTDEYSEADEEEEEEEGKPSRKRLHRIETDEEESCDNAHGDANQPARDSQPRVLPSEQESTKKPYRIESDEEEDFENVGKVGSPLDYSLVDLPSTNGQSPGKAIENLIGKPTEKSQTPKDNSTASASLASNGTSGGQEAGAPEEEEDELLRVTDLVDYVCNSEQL
# Chain of UniProt Q9NWZ3 (Q9NWZ3 whole entry): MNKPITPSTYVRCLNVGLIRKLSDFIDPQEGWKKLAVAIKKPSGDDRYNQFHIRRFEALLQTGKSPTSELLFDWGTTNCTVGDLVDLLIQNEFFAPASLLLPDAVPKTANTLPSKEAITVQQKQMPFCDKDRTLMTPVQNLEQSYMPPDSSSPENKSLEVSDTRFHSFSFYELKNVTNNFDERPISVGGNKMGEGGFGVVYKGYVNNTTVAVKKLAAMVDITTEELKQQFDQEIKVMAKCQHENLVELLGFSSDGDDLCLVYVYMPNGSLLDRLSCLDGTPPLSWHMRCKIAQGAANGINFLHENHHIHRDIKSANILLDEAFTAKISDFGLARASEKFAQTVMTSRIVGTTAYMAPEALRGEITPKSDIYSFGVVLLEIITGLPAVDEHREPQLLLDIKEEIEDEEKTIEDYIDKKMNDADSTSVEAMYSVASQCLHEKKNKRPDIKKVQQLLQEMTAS
# Chain of UniProt Q96DT6 (Q96DT6 whole entry): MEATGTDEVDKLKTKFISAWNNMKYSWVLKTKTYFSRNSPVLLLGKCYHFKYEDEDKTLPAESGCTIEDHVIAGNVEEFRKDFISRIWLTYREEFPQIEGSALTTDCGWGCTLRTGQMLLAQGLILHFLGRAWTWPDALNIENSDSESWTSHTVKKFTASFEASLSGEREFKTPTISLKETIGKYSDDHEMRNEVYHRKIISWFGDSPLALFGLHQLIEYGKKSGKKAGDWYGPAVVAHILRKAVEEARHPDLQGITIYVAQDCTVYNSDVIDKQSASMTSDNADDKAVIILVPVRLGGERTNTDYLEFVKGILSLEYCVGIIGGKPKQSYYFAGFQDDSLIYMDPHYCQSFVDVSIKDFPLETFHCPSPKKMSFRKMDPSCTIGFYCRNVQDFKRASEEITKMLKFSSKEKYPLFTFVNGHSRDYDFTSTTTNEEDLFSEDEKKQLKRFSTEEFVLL
# Chain of UniProt Q96CN4 (Q96CN4 whole entry): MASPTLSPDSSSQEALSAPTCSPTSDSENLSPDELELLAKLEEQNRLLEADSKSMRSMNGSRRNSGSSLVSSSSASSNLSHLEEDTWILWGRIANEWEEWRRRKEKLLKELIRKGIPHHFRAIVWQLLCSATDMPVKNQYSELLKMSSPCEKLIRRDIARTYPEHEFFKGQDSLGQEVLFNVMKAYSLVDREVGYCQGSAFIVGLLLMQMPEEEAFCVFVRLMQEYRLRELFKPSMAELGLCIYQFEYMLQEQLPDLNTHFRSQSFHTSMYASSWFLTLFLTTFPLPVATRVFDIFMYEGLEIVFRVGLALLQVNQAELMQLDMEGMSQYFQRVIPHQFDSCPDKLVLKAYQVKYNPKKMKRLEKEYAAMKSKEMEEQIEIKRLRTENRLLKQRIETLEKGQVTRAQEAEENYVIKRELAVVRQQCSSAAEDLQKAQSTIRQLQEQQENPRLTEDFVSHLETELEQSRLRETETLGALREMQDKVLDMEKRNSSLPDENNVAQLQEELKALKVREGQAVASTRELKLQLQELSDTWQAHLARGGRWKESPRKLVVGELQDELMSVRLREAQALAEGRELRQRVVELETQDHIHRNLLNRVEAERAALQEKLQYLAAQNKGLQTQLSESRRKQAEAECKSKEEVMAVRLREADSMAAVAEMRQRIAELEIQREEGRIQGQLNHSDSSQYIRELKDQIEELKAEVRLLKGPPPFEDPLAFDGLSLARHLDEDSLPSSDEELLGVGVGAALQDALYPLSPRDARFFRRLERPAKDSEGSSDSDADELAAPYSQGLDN
# Chain of UniProt Q96IX5 (Q96IX5 whole entry): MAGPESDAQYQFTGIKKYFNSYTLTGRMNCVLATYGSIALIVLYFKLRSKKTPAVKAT
# Chain of UniProt Q96QF0 (Q96QF0 whole entry): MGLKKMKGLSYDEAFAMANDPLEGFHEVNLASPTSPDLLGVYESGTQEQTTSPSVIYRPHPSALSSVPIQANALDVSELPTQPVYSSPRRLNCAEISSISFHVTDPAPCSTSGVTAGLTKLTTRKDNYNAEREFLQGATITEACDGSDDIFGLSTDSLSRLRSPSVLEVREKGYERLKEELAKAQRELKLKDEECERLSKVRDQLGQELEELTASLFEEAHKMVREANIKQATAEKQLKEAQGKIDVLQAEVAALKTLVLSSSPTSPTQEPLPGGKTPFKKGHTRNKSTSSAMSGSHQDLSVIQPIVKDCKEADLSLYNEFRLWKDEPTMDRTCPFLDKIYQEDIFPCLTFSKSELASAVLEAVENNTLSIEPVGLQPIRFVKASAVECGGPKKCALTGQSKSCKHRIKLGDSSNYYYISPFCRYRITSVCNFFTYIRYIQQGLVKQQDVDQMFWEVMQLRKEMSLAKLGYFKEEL
# Chain of UniProt Q9BVC6 (Q9BVC6 whole entry): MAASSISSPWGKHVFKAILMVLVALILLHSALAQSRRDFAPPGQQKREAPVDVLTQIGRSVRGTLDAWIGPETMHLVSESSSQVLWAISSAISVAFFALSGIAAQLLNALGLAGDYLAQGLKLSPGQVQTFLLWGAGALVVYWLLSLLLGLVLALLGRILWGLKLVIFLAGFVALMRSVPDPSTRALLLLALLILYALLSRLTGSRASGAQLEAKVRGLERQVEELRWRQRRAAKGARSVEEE
Target,NP40-soluble protein abundance (concentration: 1mM),NP40-soluble protein abundance (concentration: 2mM),NP40-soluble protein abundance (concentration: 4mM),NP40-soluble protein abundance (concentration: 6mM),NP40-soluble protein abundance (concentration: 8mM),NP40-soluble protein abundance (concentration: 10mM)
UniProt Q9NZC7|Q9NZC7-2,1.028 ± 0.01,1.04 ± 0.073,1.04 ± 0.1,1.08 ± 0.13,1.06 ± 0.073,1.2 ± 0.29
UniProt Q96HN2-2|Q96HN2,0.919 ± 0.042,0.934 ± 0.051,0.898 ± 0.025,0.939 ± 0.052,0.911 ± 0.017,0.934 ± 0.01
UniProt Q8WX93|Q8WX93-3|Q8WX93-4|Q8WX93-5|Q8WX93-8,0.978 ± 0.024,0.966 ± 0.046,1.01 ± 0.026,0.97 ± 0.042,0.971 ± 0.044,0.986 ± 0.036
UniProt Q9UBS0,1.1 ± 0.063,1.11 ± 0.082,1.12 ± 0.088,1.05 ± 0.053,1.15 ± 0.14,1.09 ± 0.11
CDK5RAP3 (UniProt Q96JB5),0.997 ± 0.041,1.05 ± 0.066,1.08 ± 0.065,1.11 ± 0.068,1.12 ± 0.045,1.14 ± 0.099
NMNAT1 (UniProt Q9HAN9),1.33 ± 0.36,3.44 ± 2.5,3.91 ± 2.9,4.35 ± 3.5,3.99 ± 2.9,3.99 ± 3
UniProt Q9NVX7-2|A0A075B6T4|Q9NVX7,1 ± 0.072,1.02 ± 0.066,1 ± 0.11,0.957 ± 0.095,1.05 ± 0.065,0.975 ± 0.036
RDH14 (UniProt Q9HBH5),0.997 ± 0.049,1.01 ± 0.0098,1.03 ± 0.043,0.998 ± 0.056,1.05 ± 0.037,1.01 ± 0.035
PAFAH2 (UniProt Q99487),1 ± 0.098,1.01 ± 0.074,0.978 ± 0.053,1 ± 0.27,0.992 ± 0.05,1.02 ± 0.064
UniProt Q9BWW4|Q9BWW4-2|Q9BWW4-3,1.05 ± 0.11,0.958 ± 0.12,0.933 ± 0.12,0.999 ± 0.12,0.956 ± 0.056,0.906 ± 0.1
PGAM5 (UniProt Q96HS1),1.1 ± 0.037,1.14 ± 0.083,1.3 ± 0.06,1.48 ± 0.16,1.64 ± 0.089,1.72 ± 0.11
UniProt Q9NVR5,0.965 ± 0.028,0.98 ± 0.039,1 ± 0.047,1.04 ± 0.065,1.01 ± 0.12,0.967 ± 0.044
PXDN (UniProt Q92626),1.06 ± 0.1,1.03 ± 0.067,1.09 ± 0.06,1.05 ± 0.049,1.04 ± 0.074,1.06 ± 0.1
UniProt Q96KB5|Q96KB5-2,1 ± 0.038,0.98 ± 0.051,0.964 ± 0.031,0.949 ± 0.083,0.958 ± 0.042,0.965 ± 0.039
RPGR (UniProt Q92834),1.03 ± 0.099,1.08 ± 0.039,1.05 ± 0.036,1.07 ± 0.067,1.067 ± 0.0066,1.05 ± 0.013
IRAK4 (UniProt Q9NWZ3),1.02 ± 0.042,1.03 ± 0.045,1.01 ± 0.051,0.985 ± 0.057,0.996 ± 0.043,0.988 ± 0.047
UniProt Q96GN5|Q96GN5-4|Q96GN5-2,1.09 ± 0.19,1.16 ± 0.23,1.23 ± 0.36,1.29 ± 0.35,1.34 ± 0.41,1.42 ± 0.57
DDX23 (UniProt Q9BUQ8),1.14 ± 0.052,1.23 ± 0.1,1.38 ± 0.13,1.52 ± 0.21,1.69 ± 0.17,1.81 ± 0.2
TMEM109 (UniProt Q9BVC6),0.943 ± 0.051,0.962 ± 0.066,0.999 ± 0.082,0.915 ± 0.03,0.955 ± 0.046,0.91 ± 0.074
SAP30L (UniProt Q9HAJ7),1.0942 ± 0.00039,1.12 ± 0.069,1.13 ± 0.092,1.185 ± 0.0041,1.11 ± 0.13,1.07 ± 0.082

Target,NP40-soluble protein abundance (concentration: 1mM),NP40-soluble protein abundance (concentration: 2mM),NP40-soluble protein abundance (concentration: 4mM),NP40-soluble protein abundance (concentration: 6mM),NP40-soluble protein abundance (concentration: 8mM),NP40-soluble protein abundance (concentration: 10mM)
UniProt Q96B36|Q96B36-3,0.861 ± 0.098,0.826 ± 0.085,0.765 ± 0.029,0.826 ± 0.091,0.747 ± 0.071,0.693 ± 0.12
UniProt Q9BTX1|Q9BTX1-2|Q9BTX1-5|Q9BTX1-6,1.01 ± 0.076,1.01 ± 0.071,1.03 ± 0.1,0.996 ± 0.13,1.06 ± 0.044,1.08 ± 0.084
TM9SF3 (UniProt Q9HD45),1.04 ± 0.12,1.03 ± 0.1,1.01 ± 0.079,0.946 ± 0.12,1.05 ± 0.099,1.01 ± 0.097
UniProt Q96CN4|Q96CN4-2,0.985 ± 0.035,1.02 ± 0.061,1.13 ± 0.21,1.1 ± 0.084,1 ± 0.034,1.05 ± 0.059
CCDC124 (UniProt Q96CT7),1.08 ± 0.15,1.14 ± 0.089,1.3 ± 0.2,1.56 ± 0.2,1.64 ± 0.1,1.96 ± 0.36
UniProt Q96T23|Q96T23-2,1.48 ± 0.043,1.62 ± 0.071,1.81 ± 0.041,2 ± 0.1,1.96 ± 0.039,2.13 ± 0.11
FAM117A (UniProt Q9C073),1.04 ± 0.03,0.992 ± 0.02,0.999 ± 0.039,1.01 ± 0.025,0.972 ± 0.053,0.972 ± 0.024
MRPL16 (UniProt Q9NX20),1.17 ± 0.12,1.08 ± 0.11,1.06 ± 0.16,1.11 ± 0.38,1.08 ± 0.18,0.981 ± 0.14
UniProt Q96P11-2,1.05 ± 0.039,1.05 ± 0.03,1.11 ± 0.058,1.09 ± 0.068,1.13 ± 0.083,1.18 ± 0.072
UniProt Q9H6R4|Q9H6R4-4|A0A0A0MRW6|Q9H6R4-2,1.08 ± 0.049,1.03 ± 0.018,1.28 ± 0.027,1.31 ± 0.041,1.39 ± 0.15,1.72 ± 0.15
UniProt Q9NYP7|Q9NYP7-2,1.07 ± 0.19,1.05 ± 0.12,1.05 ± 0.14,0.94 ± 0.15,1.09 ± 0.17,1.01 ± 0.056
UniProt Q96QF0|Q96QF0-2,0.996 ± 0.032,0.946 ± 0.021,1.03 ± 0.034,1.001 ± 0.0051,0.994 ± 0.062,0.979 ± 0.078
ELMO1 (UniProt Q92556),1.05 ± 0.05,1.04 ± 0.043,1.02 ± 0.036,1 ± 0.067,1.04 ± 0.038,1.05 ± 0.05
NCOA5 (UniProt Q9HCD5),1.09 ± 0.031,1.22 ± 0.056,1.49 ± 0.062,1.85 ± 0.12,2.23 ± 0.12,2.76 ± 0.14
PIEZO1 (UniProt Q92508),1.1 ± 0.12,1.09 ± 0.13,1.14 ± 0.24,1.14 ± 0.12,1.09 ± 0.12,1.09 ± 0.012
MECR (UniProt Q9BV79),0.969 ± 0.013,0.959 ± 0.056,0.964 ± 0.037,0.957 ± 0.054,0.94 ± 0.013,0.92 ± 0.012
UniProt Q969M3|Q969M3-3,0.981 ± 0.16,0.97 ± 0.19,0.974 ± 0.22,0.987 ± 0.24,0.961 ± 0.19,0.996 ± 0.19
PNPLA2 (UniProt Q96AD5),1.04 ± 0.047,1 ± 0.069,1.02 ± 0.064,0.927 ± 0.12,0.994 ± 0.062,1.06 ± 0.1
UniProt Q9BZ23|Q9BZ23-3|Q9BZ23-4,0.958 ± 0.079,0.995 ± 0.08,0.937 ± 0.054,0.914 ± 0.05,0.882 ± 0.11,0.91 ± 0.05
DDX18 (UniProt Q9NVP1),1.21 ± 0.029,1.3 ± 0.024,1.503 ± 0.0076,1.74 ± 0.035,2.07 ± 0.024,2.36 ± 0.16

Target,NP40-soluble protein abundance (concentration: 1mM),NP40-soluble protein abundance (concentration: 2mM),NP40-soluble protein abundance (concentration: 4mM),NP40-soluble protein abundance (concentration: 6mM),NP40-soluble protein abundance (concentration: 8mM),NP40-soluble protein abundance (concentration: 10mM)
UniProt Q9P035|H3BS72,1.1 ± 0.16,1.1 ± 0.11,1.1 ± 0.11,1.01 ± 0.091,1.1 ± 0.033,1.15 ± 0.083
UniProt Q96IX5,0.875 ± 0.049,0.935 ± 0.11,0.936 ± 0.16,0.976 ± 0.15,0.909 ± 0.16,0.99 ± 0.14
ATP13A1 (UniProt Q9HD20),1.01 ± 0.1,1 ± 0.06,1.01 ± 0.064,0.951 ± 0.086,1 ± 0.041,0.978 ± 0.03
UniProt Q9BXK5|Q9BXK5-4,0.958 ± 0.041,0.97 ± 0.011,0.957 ± 0.028,0.988 ± 0.021,0.926 ± 0.031,0.916 ± 0.052
UniProt Q96II8|Q96II8-2|Q96II8-4,1.17 ± 0.11,1.21 ± 0.057,1.2 ± 0.035,1.22 ± 0.078,1.17 ± 0.068,1.21 ± 0.034
PAAF1 (UniProt Q9BRP4),1.02 ± 0.037,1.04 ± 0.02,1.01 ± 0.072,0.982 ± 0.02,0.977 ± 0.011,1.01 ± 0.023
ATG4C (UniProt Q96DT6),1.036 ± 0.003,1.05 ± 0.081,1.04 ± 0.041,0.992 ± 0.12,1.05 ± 0.087,1 ± 0.092
UniProt Q9NUL5,0.948 ± 0.041,0.972 ± 0.048,0.921 ± 0.029,0.921 ± 0.057,0.908 ± 0.025,0.924 ± 0.035
UniProt Q96AQ6|Q96AQ6-2,0.939 ± 0.053,0.927 ± 0.024,0.924 ± 0.028,0.953 ± 0.017,0.895 ± 0.01,0.9264 ± 0.0053
GTF2H4 (UniProt Q92759),1.08 ± 0.072,1.04 ± 0.035,1.09 ± 0.059,0.975 ± 0.13,1.16 ± 0.069,1.12 ± 0.036
UBAC1 (UniProt Q9BSL1),0.988 ± 0.025,1 ± 0.025,1.03 ± 0.033,1.04 ± 0.061,0.965 ± 0.034,0.98 ± 0.038
PECR (UniProt Q9BY49),0.965 ± 0.093,0.966 ± 0.037,0.994 ± 0.073,0.984 ± 0.076,1.02 ± 0.053,1.05 ± 0.033
UniProt Q9HCM7,1.71 ± 0.25,1.84 ± 0.31,2.2 ± 0.52,2.13 ± 0.52,2.62 ± 0.69,2.78 ± 0.79
UniProt Q9NUQ7|D6RA67,1.09 ± 0.15,1.07 ± 0.13,1.05 ± 0.093,0.95 ± 0.18,1.08 ± 0.072,1.02 ± 0.091
UniProt Q9NW64,1.05 ± 0.068,1.04 ± 0.041,1.07 ± 0.034,1.09 ± 0.05,1.1 ± 0.049,1.11 ± 0.019
IARS2 (UniProt Q9NSE4),1.04 ± 0.08,1.02 ± 0.075,0.991 ± 0.069,0.977 ± 0.1,1.02 ± 0.056,0.98 ± 0.069
UniProt Q96N16|Q96N16-2,1.17 ± 0.24,1.27 ± 0.16,1.28 ± 0.24,1.37 ± 0.19,1.27 ± 0.23,1.36 ± 0.17
UniProt Q969U7|Q969U7-2,1.02 ± 0.072,1.01 ± 0.012,0.965 ± 0.055,0.983 ± 0.029,0.978 ± 0.072,0.986 ± 0.081
MRPS31 (UniProt Q92665),0.994 ± 0.058,0.93 ± 0.066,0.871 ± 0.062,0.923 ± 0.14,0.865 ± 0.088,0.857 ± 0.073
MRPL38 (UniProt Q96DV4),1.04 ± 0.035,0.869 ± 0.076,0.87 ± 0.08,0.925 ± 0.3,0.86 ± 0.15,0.839 ± 0.15
